Assay results taken from PubChem BioAssay (NCATS).
“And” between values parts separate entries of the source, which are not always exact repeats. Equal values may be shown once. Results filed as inconclusive are left out. Where a call stands in place of a potency, no number is given. The source made the active and inactive calls. Unless noted, calls come from the whole dose curve; as a rule, active = well fitted curve in the direction sought with a large enough effect; inconclusive = small, poorly fitted or top-dose-only effect, or another doubt; inactive = no such curve, though single readings can be large; an effect the other way counts as inactive or inconclusive.

Key:
[1] = P-glycoprotein substrates identified in KB-3-1 adenocarcinoma cell line, qHTS therapeutic library screen (AID 1346986); conditions: KB-3-1 parental cells viability, CellTiter-Glo, 72 h; at 44.5 µM (top of the series); note: nearly all actives have a fitted effect of over 60% in size
How it was run: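 Counter-screen: cherry-picked hits retested in the KB pair and in HEK-293 pcDNA/MDR-19 cells ± tariquidar. Primary screen used 72 h CellTiter-Glo viability in KB-3-1 and KB-8-5-11.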

[2] = P-glycoprotein substrates identified in KB-8-5-11 adenocarcinoma cell line, qHTS therapeutic library screen (AID 1346987); note: nearly all actives have a fitted effect of over 65% in size; note: potency is the fitted concentration of half-maximal effect
How it was run: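 KB-8-5-11: colchicine-selected sub-line of KB-3-1 over-expressing P-gp; assay medium lacked colchicine. 72 h drug exposure at 37 degree C, CellTiter-Glo.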

[3] = NS1 protein of Zika virus - qHTS assay to identify small molecule inhibitors in human HEK 293 cells (AID 1347053); note: nearly all actives have a fitted effect of over 55% in size
How it was run: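 HEK 293 cells, seeded 20 h at 37 C, were pretreated with compound 1 h, then infected with ZIKV MR766 (MOI = 0.5) for 24 h. NS1 was read by TR-FRET with two anti-NS1 antibodies, normalized to uninfected and infected wells.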

[4] = Identifying Small Molecule Inhibitors of Pancreatic Cancer Stem Cells (A278, Adherent) (AID 1259361);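 note: viability read after 48 h compound exposure; nearly all actives have a fitted effect of over 35% in size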
How it was run: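 Adherent (2D) versus sphere (3D) formats; spheres generated 14 d in SCM beforehand. Compound transferred by pin tool after 4 h, 48 h incubation, CellTiter-Glo endpoint.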

[5] = Natriuretic polypeptide receptor (hNpr1) antagonism - Pilot counterscreen GloSensor control cell line (AID 1347045; calls by dose curve)
How it was run: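 HEK293 cells carrying the GloSensor cGMP sensor (GIP/pGS-40F) were loaded with 2% GloSensor reagent for 2 h, exposed to compounds for 30 min, and then stimulated with 50 uM sodium nitroprusside for 20 min at room temperature.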

[6] = biological target: Atrial natriuretic peptide receptor 1 (Homo sapiens) (UniProt P16066); experiment: Natriuretic polypeptide receptor (hNpr1) antagonism - Pilot screen (AID 1347049; calls by dose curve;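 note: agonist-evoked cGMP luminescence read 20 min after hNppA addition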)
How it was run: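 Readout is cGMP-driven firefly luciferase luminescence in HEK293 cells carrying hNpr1 and a PDE5-domain GloSensor, read before and 20 min after 0.1 nM hNppA stimulation. Cells had 2% substrate reagent for 2 h and test compound for 30 min.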

[7] = biological target: Atrial natriuretic peptide receptor 2 (Homo sapiens) (UniProt P20594); experiment: Natriuretic polypeptide receptor (hNpr2) antagonism - Pilot subtype selectivity assay (AID 1347050; calls by dose curve)
Method: F. Fan, B. F. Binkowski, B. L. Butler, P. F. Stecha, M. K. Lewis, K. V. Wood, Novel genetically encoded biosensors using firefly luciferase. ACS Chem Biol 3, 346-351 (2008).
PROTOCOL TABLE (as described by Inglese J, Shamu CE and Guy RK. 2007)
(§1) SEQUENCE No. (e.g., 1, 2, 3, etc.); […] (e.g., Cells, Incubation, Reagent, etc.); VALUE and DESCRIPTION.
1. Cells. Seed 1500 HEK293 cGMP-sensor cells expressing hNpr2 per well in 4uL into Greiner 1536-well white/solid bottom high base, TC plates.
2. Incubation. Incubate plated cells at 37C in 5% CO2, 95% RH overnight.
3. Reagent. Add 1uL per well GloSensor reagent from Promega (2% final concentration) or CO2 independent media vehicle control to respective columns of Greiner 1536-well plates.
4. Incubation. Incubate plated cells at ambient temperature for 2 h., protect from light.
5. Compounds. Library compounds and DMSO vehicle control added at 23nL per well, transferred by Pin Tool.
6. Incubation. Incubate plated cells for 30 min. at ambient temperature, protect from light.
7. Detector. GloSensor baseline pre-read luminescence measured using CCD-based camera (Viewlux).
8. Compound. Add 1uL of hNppC peptide to 1 nM final concentration to stimulate hNpr2 or CO2 independent media as vehicle control.
9. Incubation. Incubate treated cells at ambient temperature for 20 min., protect from light.
10. Detector. GloSensor post-hNppC luminescence measured using CCD-based camera (Viewlux).
NOTES (numbers refer to Sequence numbers above)
1. HEK293 cells expressing hNpr2 and GIP/pGS-40F were grown to 85-95% confluence (48-72 h) in T175 culture flasks (CO2 independent media supplemented with 10% FBS, 1% Pen/Strep antibiotics, and 1 ug/mL puromycin). Trypsinize and harvest cells from T175 culture flasks and filter through 40 um cell strainer. Cells counted with Invitrogen Countess (30,000,000 - 50,000,000 cells/flask). Cells diluted to a final concentration of 375 cells/uL in CO2 independent media and a Millipore multidrop used to dispense 1500 cells per well (4uL/well) into 9 x1536-well Greiner White/Solid bottom, high base tissue-culture treated (TC) plates and one Aurora 1536-well Black/Clear bottom, low base, TC plate (for visual inspection of cell health throughout the duration of the assay).
2. Cells incubated for 24 h. at 37C in 95% RH incubator with metal lid having gas-exchange holes.
3. Prepare GloSensor Reagent (Promega): Reconstitute GloSensor luciferase substrate by adding 8.2mL Hepes buffer to 250mg substrate, mix well, protect from light and stored at -80C. Prepare a fresh 12% GloSensor solution in CO2 independent supplemented plating media (see above). […]
7. Read cellular baseline GloSensor luminescence in presence of test library compounds on the ViewLux [Exposure = 10 s.; Gain = High; Speed = Slow; and Binning = 2X.] […]

[8] = biological target: T1, Tyrosine-protein phosphatase non-receptor type substrate 1 (Homo sapiens) + Leukocyte surface antigen CD47 (Homo sapiens) (UniProt P78324+Q08722); experiment: CD47-SIRPalpha protein protein interaction - LANCE assay qHTS validation (AID 1347057; active = well fitted curve in the direction sought with a large enough effect in the signal ratio, with a control signal flat, not every such curve was filed as active; the % refers to the signal ratio)
How it was run: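 First, His-tagged CD47 and Eu-labelled anti-His antibody met the compound for 30 min; next, site-specifically biotinylated SIRPalpha was added for 30 min; finally streptavidin-APC was added before reading the TR-FRET ratio.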

[9] = biological target: T1, Tyrosine-protein phosphatase non-receptor type substrate 1 (Homo sapiens) + Leukocyte surface antigen CD47 (Homo sapiens); experiment: CD47-SIRPalpha protein protein interaction - HTRF assay qHTS validation (AID 1347058; active = well fitted curve in the direction sought with a large enough effect in the signal ratio, not every such curve was filed as active; the % refers to the signal ratio)
Excerpt: SIRPalpha is a myeloid cell expressed immunomodulatory receptor that binds the tumor expressed immune checkpoint CD47. Therapeutic disruption of this interaction leads to immune-mediated tumor rejection. This assay was used to quantitate CD47-SIRPalpha binding biochemically and evaluate chemical libraries for novel CD47-SIRPalpha inhibitors. To recapitulate the biological interaction of CD47 and SIRPalpha, we designed expression constructs to produce their recombinant, soluble, extracellular interaction domains. CD47 was produced with an N-terminal 6His tag. SIRPalpha was produced with an N-terminal Avi-Tag for site-specific biotin incorporation. The CD47-SIRPalpha interaction was measured by TR-FRET using affinity tag linked reagents (anti-6His-Eu donor and streptavidin-XL665 acceptor). SIRPalpha without biotin incorporation was used as a positive control inhibitor.
as §1
1a. Reagent. 3 uL CD47-His (12.5 nM) and Anti-His Eu Donor reagent (0.7 nM) added to respective wells in Assay buffer; white/solid bottom high base, med bind 1536-well plates (Greiner 789075)
1b. Reagent. 2 uL Assay buffer negative control for background fluorescence
2. Reagent. 23 nL library compounds (7-pt, 1:4 intraplate titration series) or DMSO control transferred by Pin Tool
3. Centrifuge. Centrifuge plate for 30 s at 1000 RPM
4. Incubation.#Incubate reagents at room temperature for 30 min, protected from light
5. Reagent. 2 uL SIRPalpha-biotin (100 nM) in Assay buffer
6. Incubation.#Incubate reagents at room temperature for 30 min, protected from light
7. Reagent. 1 uL SAV-XL665 (85 nM) acceptor reagent added to respective wells
8. Centrifuge. Centrifuge plate for 30 s at 1000 RPM
9. Incubation. Incubate reagents at room temperature for 30 min, protected from light
10. Detector. Measure Top TR-FRET on EnVision (Eu/APC filter set); calculate ratio Ch1/Ch2
1. Assay buffer composition.#Phosphate buffered saline (PBS; 10 mM Phosphate, 137 mM NaCl, and 2.7 mM KCl; pH 7.4), 0.05% IGEPAL CA-630
2. 23nL of […] library compounds (7 plates) or DMSO vehicle control transferred to 9 Greiner white/solid bottom high base, TC plates in 7 interplate 1:5 titrations (see Yasgar, A. et al. 2008) with Pintool. Two of the 9 plates are DMSO-only in compound field at beginning and end of compound library-treated plates.
10. Detector settings#Mirror = LANCE/DELFIA Dual Enh; Ex. Filter = UV2[TRF] 320; Em. Filter = APC 665; 2nd Em. Filter = Europium 615; Measurement h = 6.5; Ex. light (%) = 100; Delay = […]; Window t = 100 us; No. Seq. windows = 1; Time between flashes = 2000us; No. of flashes = 100; No. of flashes for 2nd detector = 100; Calculation: "Ratio Ch1/Ch2"

[10] = biological target: T1, Tyrosine-protein phosphatase non-receptor type substrate 1 (Homo sapiens) + Leukocyte surface antigen CD47 (Homo sapiens); experiment: CD47-SIRPalpha protein protein interaction - Alpha assay qHTS validation (AID 1347059);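 note: bead proximity luminescence from CD47 binding SIRPalpha after compound preincubation with SIRPalpha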
How it was run: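 Binding is measured by AlphaScreen proximity: Ni-NTA acceptor beads capture His-CD47, streptavidin donor beads capture biotin-SIRPalpha. Each of three additions (SIRPalpha with compound, CD47, beads) incubates 30 min at room temperature protected from light.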

Sequence of Atrial natriuretic peptide receptor 2 (Homo sapiens) (P20594 whole entry, looked up): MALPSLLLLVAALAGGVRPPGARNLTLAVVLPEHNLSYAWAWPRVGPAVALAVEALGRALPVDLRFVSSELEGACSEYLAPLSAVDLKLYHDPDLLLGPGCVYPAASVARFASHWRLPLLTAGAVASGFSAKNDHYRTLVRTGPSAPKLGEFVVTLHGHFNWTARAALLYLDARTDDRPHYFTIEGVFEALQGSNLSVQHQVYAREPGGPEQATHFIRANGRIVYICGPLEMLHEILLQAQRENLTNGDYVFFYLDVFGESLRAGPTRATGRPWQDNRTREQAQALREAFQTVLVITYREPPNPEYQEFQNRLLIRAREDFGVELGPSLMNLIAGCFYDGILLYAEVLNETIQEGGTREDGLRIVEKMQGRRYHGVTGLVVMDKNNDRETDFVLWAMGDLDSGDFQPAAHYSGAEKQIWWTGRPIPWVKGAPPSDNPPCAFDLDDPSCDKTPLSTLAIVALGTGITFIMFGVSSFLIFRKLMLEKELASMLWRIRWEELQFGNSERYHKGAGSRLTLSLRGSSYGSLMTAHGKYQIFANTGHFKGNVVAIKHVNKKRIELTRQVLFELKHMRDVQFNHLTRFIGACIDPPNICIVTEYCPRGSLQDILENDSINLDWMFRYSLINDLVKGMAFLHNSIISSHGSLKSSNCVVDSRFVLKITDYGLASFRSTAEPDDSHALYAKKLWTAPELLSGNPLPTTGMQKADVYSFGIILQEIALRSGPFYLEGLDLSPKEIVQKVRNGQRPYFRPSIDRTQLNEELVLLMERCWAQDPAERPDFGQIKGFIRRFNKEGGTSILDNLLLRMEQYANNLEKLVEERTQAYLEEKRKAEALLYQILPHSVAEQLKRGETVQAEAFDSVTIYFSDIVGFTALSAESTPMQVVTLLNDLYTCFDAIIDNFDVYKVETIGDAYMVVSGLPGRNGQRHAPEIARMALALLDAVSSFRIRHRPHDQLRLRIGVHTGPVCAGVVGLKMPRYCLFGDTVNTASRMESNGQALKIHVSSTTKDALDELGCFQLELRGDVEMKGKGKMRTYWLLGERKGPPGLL
T1 sequence (P78324 whole entry, looked up): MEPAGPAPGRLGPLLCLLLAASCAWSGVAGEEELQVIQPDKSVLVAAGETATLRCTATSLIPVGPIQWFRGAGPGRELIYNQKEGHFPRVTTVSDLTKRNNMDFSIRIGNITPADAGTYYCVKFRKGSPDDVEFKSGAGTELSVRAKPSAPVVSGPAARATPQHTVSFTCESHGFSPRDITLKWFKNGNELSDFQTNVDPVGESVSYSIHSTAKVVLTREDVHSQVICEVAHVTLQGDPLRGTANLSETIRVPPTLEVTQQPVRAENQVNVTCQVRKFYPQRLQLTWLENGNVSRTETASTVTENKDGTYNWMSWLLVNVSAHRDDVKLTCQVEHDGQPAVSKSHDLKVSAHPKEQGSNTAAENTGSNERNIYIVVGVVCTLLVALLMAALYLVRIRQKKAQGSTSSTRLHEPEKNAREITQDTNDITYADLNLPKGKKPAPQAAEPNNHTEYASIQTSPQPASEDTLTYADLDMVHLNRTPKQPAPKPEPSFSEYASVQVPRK
T1 sequence (Q08722 whole entry, looked up): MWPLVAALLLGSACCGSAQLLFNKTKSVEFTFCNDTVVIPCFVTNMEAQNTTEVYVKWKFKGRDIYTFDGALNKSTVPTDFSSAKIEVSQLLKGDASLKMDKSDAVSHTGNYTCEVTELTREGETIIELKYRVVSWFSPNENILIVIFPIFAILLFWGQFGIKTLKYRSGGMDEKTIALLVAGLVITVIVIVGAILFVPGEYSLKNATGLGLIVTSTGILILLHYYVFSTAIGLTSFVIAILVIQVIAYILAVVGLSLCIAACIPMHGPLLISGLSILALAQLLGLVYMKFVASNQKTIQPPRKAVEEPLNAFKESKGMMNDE
Sequence of Atrial natriuretic peptide receptor 1 (Homo sapiens) (P16066 whole entry, looked up): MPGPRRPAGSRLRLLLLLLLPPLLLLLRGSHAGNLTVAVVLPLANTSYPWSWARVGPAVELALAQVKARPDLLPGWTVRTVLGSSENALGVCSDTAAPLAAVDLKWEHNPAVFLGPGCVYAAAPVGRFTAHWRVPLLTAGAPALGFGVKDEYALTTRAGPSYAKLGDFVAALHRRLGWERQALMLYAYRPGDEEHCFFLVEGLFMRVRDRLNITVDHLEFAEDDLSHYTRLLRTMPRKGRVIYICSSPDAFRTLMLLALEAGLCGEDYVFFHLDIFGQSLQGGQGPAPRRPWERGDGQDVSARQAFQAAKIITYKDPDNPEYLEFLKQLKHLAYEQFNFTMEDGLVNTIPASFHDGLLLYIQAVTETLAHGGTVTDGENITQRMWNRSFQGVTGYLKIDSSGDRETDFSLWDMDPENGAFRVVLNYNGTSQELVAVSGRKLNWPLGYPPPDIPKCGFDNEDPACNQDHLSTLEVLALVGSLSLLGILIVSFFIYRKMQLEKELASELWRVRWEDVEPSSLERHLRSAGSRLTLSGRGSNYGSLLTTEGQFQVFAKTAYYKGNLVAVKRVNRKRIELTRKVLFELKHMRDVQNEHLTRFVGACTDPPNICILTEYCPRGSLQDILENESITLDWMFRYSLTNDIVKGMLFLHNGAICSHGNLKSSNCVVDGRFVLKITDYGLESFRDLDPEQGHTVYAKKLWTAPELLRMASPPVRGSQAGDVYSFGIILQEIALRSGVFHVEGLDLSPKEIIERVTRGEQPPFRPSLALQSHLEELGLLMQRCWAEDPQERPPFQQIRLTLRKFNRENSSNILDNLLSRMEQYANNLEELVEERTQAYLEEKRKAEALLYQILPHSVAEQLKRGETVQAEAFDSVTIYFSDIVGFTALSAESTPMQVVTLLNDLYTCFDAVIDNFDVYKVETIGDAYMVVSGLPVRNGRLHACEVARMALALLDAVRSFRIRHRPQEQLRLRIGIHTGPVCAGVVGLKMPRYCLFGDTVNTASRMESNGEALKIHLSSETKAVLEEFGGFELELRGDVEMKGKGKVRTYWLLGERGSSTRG

For `O=C(N[C@H]1N=C(c2ccccc2F)c2cccc3c2N(CC3)C1=O)c1cc2ccccc2[nH]1`, the outcome [1] was “inactive”, the Potency [2] was “inactive” and the Potency [3] was “inactive”.
For `CCN(Cc1ccc(Cl)nc1)/C(=C/[N+](=O)[O-])NC`, the Potency [2] was “inactive” and the Potency [3] was “inactive”.
For `C[C@H]1CNCCc2ccc(Cl)cc21`, the Potency [2] was “inactive” and the Potency [3] was “inactive”.
For `CCCCCCCCCCCC[N+](C)(C)CCOc1ccccc1`, the Potency [2] was “inactive”.
With `O=C(O)c1nn(Cc2ccc(Cl)cc2Cl)c2ccccc12` the outcome [4] was “inactive”, the Potency [2] was “inactive” and the outcome [5] was “inactive”. The outcome [6] was “inactive”, the outcome [7] was “inactive” and the Potency [3] was “inactive”. The outcome [8] was “inactive”, the outcome [9] was “inactive” and the outcome [10] was “inactive”.
For `C[C@]12CC[C@H]3[C@@H](CC=C4C[C@@H](O)CC[C@@]43C)[C@@H]1CC[C@@H]2O`, the Potency [2] was 11.6 µM (active) and the Potency [3] was “inactive”.
With `NC(=O)OCCCc1ccccc1` the Potency [2] was “inactive” and the Potency [3] was “inactive”.
With `COC(=O)C1=CCCN(C)C1` the Potency [2] was “inactive”, the outcome [5] was “inactive” and the outcome [6] was “inactive”. For the same compound, the outcome [7] was “inactive”, the Potency [3] was “inactive” and the outcome [8] was “inactive”. For the same compound, the outcome [9] was “inactive” and the outcome [10] was “inactive”.
In the case of `c1ccc2nc(N3CCNCC3)ccc2c1`, the Potency [2] is reported as “inactive” and the Potency [3] is reported as “inactive”.
For `CCC1(c2cnc[nH]2)Cc2ccccc2C1`, the Potency [2] was “inactive”.
In the case of `COP(=O)(OC)OC=C(Cl)Cl`, the Potency [2] is reported as “inactive” and the Potency [3] is reported as “inactive”.
For `Cc1nnc2n1-c1sc(CCC(=O)N3CCOCC3)cc1C(c1ccccc1Cl)=NC2`, the Potency [2] was “inactive” and the Potency [3] was “inactive”.
For `CN(C)C(=O)Oc1cc(OC(=O)N(C)C)cc(C(O)CNC(C)(C)C)c1` (centres undefined), the Potency [2] was “inactive” and the Potency [3] was “inactive”.
With `COc1cc(N)c(Cl)cc1C(=O)NC1CN2CCC1CC2` (centres undefined) the Potency [2] was “inactive” and the Potency [3] was “inactive”.
In the case of `O=C(CCl)c1ccc(Cl)cc1Cl`, the Potency [2] is reported as 2.91 µM (active) and 11.2 µM (active) and the Potency [3] is reported as “inactive”.
In the case of `CCCCCCCCC(=O)NCc1ccc(O)c(OC)c1`, the Potency [2] is reported as “inactive” and the Potency [3] is reported as “inactive”.
In the case of `C[C@H](N)[C@H](O)c1ccc(O)c(O)c1`, the Potency [2] is reported as “inactive” and the Potency [3] is reported as “inactive”.
For `NC(=O)CN1CCCC1=O`, the Potency [2] was “inactive”, the outcome [5] was “inactive” and the outcome [6] was “inactive”. For the same compound, the outcome [7] was “inactive”, the Potency [3] was “inactive” and the outcome [8] was “inactive”. For the same compound, the outcome [9] was “inactive” and the outcome [10] was “inactive”.
